Most compounds without a hit are left out; they make up all but 7.9% or so of the library.
HCV inhibitor: inhibitors of hepatitis C virus infection. AID 651820. 340,000 compounds, 3.4% hits. Potency, µM (top dose mostly 41.8 µM), inactives show at the highest dose activity change, negative = inhibition, hits mostly inhibitors. Huh7.5.1 HCVcc-Cre infection, luciferase reporter, 44 h; active = well fitted inhibition curve with a large enough effect; inconclusive = small, poorly fitted or top-dose-only effect, or another doubt; inactive = no such curve, though single readings can be large or run the other way; also: potency is read from the fitted curve at half-maximal effect
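HCVcc-Cre virus at an moi near 0.5 was added right after compound to cells cultured 4 h from seeding (1,000 cells/well). Luciferase activity was determined 44 h later, 15 min after substrate addition at RT.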
Marburg entry inh: inhibitors of Marburg virus binding or cell entry; Marburg virus pseudotyped entry inhibition, cell reporter; Potency, µM (highest dose often 37.8 µM), for inactives: top-dose activity change, negative = inhibition, hits mostly inhibitors; 300,000 compounds, 1.8% hits; AID 540276; calls by dose curve; tested in HEK293 cells; also: potency is read from the fitted curve at half-maximal effect
FMDV inh: blocks foot and mouth disease virus; Potency, µM (top dose mostly 57.9 µM), without a hit: top-dose activity change, negative = inhibition, most hits filed as inhibitors; FMDV antiviral cell-based qHTS; 410,000 compounds, 1.2% hits; calls by dose curve; tested in HEK293T cells; also: read-out not given here; potency is read from the fitted curve at half-maximal effect; nearly all actives have a fitted effect of over 45% in size
LASV entry inh: inhibitors of Lassa virus binding or cell entry | Lassa virus pseudotype entry inhibition, cell reporter | Potency, µM (titrated, usually from 37.9 µM), for inactives: at the top dose activity change, negative = inhibition, usual class: inhibitors | 300,000 compounds, 1.2% hits; calls by dose curve; tested in HEK293 cells; also: potency is read from the fitted curve at half-maximal effect; nearly all actives have a fitted effect of over 50% in size
HCMV antiviral: inhibitors of human cytomegalovirus. activity change, negative = inhibition, % at 57.5 µM. AID 1259415. 410,000 compounds, 4.5% hits. HFF cells, HCMV-luciferase reporter, 72 h; stronger effect = lower value; in the data active = activity change below about -60%; inconclusive = no clear call, values can overlap the other calls; inactive = above about -39%
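Cell-based, HFFs, 1000 cells/well, 16 h 37C; cpds in DMSO + HCMV-luc, MOI 1 PFU/cell; 72 h 37C; OneGlo luminescence after 5 min RT; norm. to buffer vs Salinomycin 10uM.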
* = called active by the depositor; ? = inconclusive; . = no result shown; [ ] = another dose, or the depositor's remark. % is scaled to controls: 0 for no effect and ±100 for the full control effect.

SMILES	HCV inhibitor	Marburg entry inh	FMDV inh	LASV entry inh	HCMV antiviral
CC(C)CNc1nc(N)c([N+](=O)[O-])c(N2CCCCCC2)n1	?	?	-22%	-28%[46.1 µM]	-99*
CCN1C(=O)/C(=C/c2nc3ccccc3c(=O)n2-c2ccc(C)cc2)c2ccccc21	-10%	?	?	-19%	-78*
CCC(=O)N1CCc2cc(Br)cc(S(=O)(=O)CCC(=O)NCCc3ccc(Cl)cc3)c21	.	27%[46.1 µM]	-6%	?	-21
CCOC(=O)N/N=C1/C[C@@H](O)[C@@H](O)[C@@H]2[C@@H]3C(=O)N(C4CCCCC4)C(=O)[C@H]3CC[C@H]12	.	-25%[14.2 µM]	.	.	.
COc1ccc(N2C(=O)CC(NNc3nc4ccccc4s3)C2=O)cc1 (stereo not drawn)	16%	23%[46.1 µM]	-7%	-9%[46.1 µM]	29
COc1ccccc1C1CN(Cc2c(C)nn(C)c2Cl)Cc2ccccc2O1 (stereo not drawn)	.	.	-9%	.	.
O=C1/C(=C/c2ccc(O)c([N+](=O)[O-])c2)SC(=S)N1Cc1ccccc1	8%	-22%[46.1 µM]	?	22%[46.1 µM]	-61*
Cc1cccc(CNC(=O)c2ccc(NC(=O)N3CC(C)Sc4ccccc43)cc2)c1 (stereo not drawn)	.	2%[46.1 µM]	-18%	-3%[46.1 µM]	4
Cc1cccc(Cn2c(=O)n(-c3ccc(Cl)c(Cl)c3)c(=O)c3c(C)c(C)sc32)c1	.	-5%[46.1 µM]	0%	7%[46.1 µM]	7
CCCCC#C[C@@H]1C=C[C@H](Oc2ccc(C(=O)OC)cc2)[C@@H](COC(=O)OCC)O1	.	16%[14.2 µM]	.	.	.
O=C(NCc1cccnc1)/C(=C/c1ccc(-c2cccc(Cl)c2)o1)S(=O)(=O)c1ccccc1	28%	?	?	12%	-5
COc1cc(NC(=S)NCCCO)c(OC)cc1Cl	9%	.	6%	.	1
Fc1ccccc1CNc1nc(-c2cccnc2)nc2ccccc12	35µM*	?	3%	?	12
Nn1c(-c2ccc(F)cc2)nc2ccccc2c1=O	8%	.	-2%	.	-23
Cc1nc2ccccc2nc(C)c1=NOCc1cccc(F)c1	-6%	?	?	2.8µM*	?
CCCn1cc(SCC(=O)NCc2ccc3c(c2)OCO3)c2ccccc21	?	.	8%	.	-1
CNc1cc(N2CCCC2)ccc1[N+](=O)[O-]	25µM*	6%[46.1 µM]	21%	0%	10
Cc1ccc(-n2nc(C)c3c(C(F)(F)F)cc(-c4cccnc4)nc32)cc1Cl	.	-21%[46.1 µM]	-7%	16%[46.1 µM]	-2
COc1ccccc1CN1CC(C(=O)NCCN(C)CCc2ccccc2)CCC1=O (stereo not drawn)	4%	?	13%	5.6µM*	-25
O=C(Cn1c(=O)c2sccc2n(Cc2cccc([N+](=O)[O-])c2)c1=O)NCCc1ccccc1	?	?	-19%	-6%	-1
COc1ccccc1OCC(O)Cn1c(=N)n(CCN2CCCCC2)c2ccccc21 (stereo not drawn)	2.5µM*	?	-28%	?	?
Cc1coc2c(C)c3oc(=O)c(CCC(=O)NCc4ccccn4)c(C)c3cc12	?	.	-10%	.	?
Cc1ccc(Nc2c(-c3cccs3)nc3nc(C)cc(C)n23)cc1	.	28%[46.1 µM]	21%	?	69
COc1cccc(NC(=O)c2ccc(NCCCN3CC(C)CC(C)C3)c([N+](=O)[O-])c2)c1 (stereo not drawn)	7.9µM*	-27%[46.1 µM]	-18%	5%	-25
O=C(Nc1ccc(N2CCOCC2)c(Cl)c1)c1ccc([N+](=O)[O-])o1	11µM*	.	0%	.	-102*
SMILES	HCV inhibitor	Marburg entry inh	FMDV inh	LASV entry inh	HCMV antiviral
C(=N\Nc1nc2ccccc2[nH]1)/c1ccc2ncccc2c1	?	?	30%	?	-22
COc1ccccc1-n1cnc2c(c1=O)c1nc3ccccc3nc1n2-c1ccc(C)cc1	?	-3%	-15%	9%	-87*
O=[N+]([O-])c1nn(-c2ccccc2)n(O)c1=NCCc1ccccc1	11µM*	?	9%	?	-37
CN(C)CCCC1Sc2ccccc2Sc2ccccc21 (stereo not drawn)	16µM*	?	?	?	-8
CN(CC(=O)Nc1cc(Cl)ccc1Cl)C1CCS(=O)(=O)C1 (stereo not drawn)	-1%	.	-17%	.	11
O=C(O)c1cccc2c1Cc1cc([N+](=O)[O-])ccc1-2	5%	-3%[46.1 µM]	14%	23%[46.1 µM]	-97*
COc1ccc(Nc2c3c(nc4ccccc24)CCC3)c(OC)c1	?	?	-23%	?	?
Cc1cccc(C)c1-n1ncc(C(=O)NCCCN2CCC(C)CC2)c1C1CCN(C(=O)OC(C)(C)C)CC1	.	.	-27%	8%[46.1 µM]	6
O=C1CC(c2ccccc2)CC(O)=C1C=NCc1ccccc1Cl (stereo not drawn)	-24%	?	.	-22%	-81*
O=C(CNc1cccc(C(F)(F)F)c1)Nc1cccc(S(=O)(=O)N2CCCC2)c1	11µM*	.	-21%	.	?
CCCc1nnc(SCC(=O)N2CCOCC2)n1CC1CCCO1 (stereo not drawn)	21%	1%[46.1 µM]	-5%	?	-68*
COCc1ccc(CN2CCCC(C(=O)Nc3ccc(-c4cccc(OC)c4)cc3)C2)o1 (stereo not drawn)	10µM*	.	-16%	.	?
Cc1ccc(S(=O)(=O)c2cc3c(=O)n4ccccc4nc3n(C3CCCCC3)c2=N)cc1	13µM*	-1%	?	30%	33
CC(Sc1nc(NC(C)(C)C)nc(N(C)C)n1)C(=O)Nc1ccccc1 (stereo not drawn)	-21%	-2%[46.1 µM]	?	.	-61*
Cc1ccc(S(=O)(=O)N2C[C@@H](C)[C@]3(C2)[C@H](O)[C@H](OC(=O)Nc2cccs2)C[C@H]2C(=O)N(c4ccccc4)C(=O)[C@H]23)cc1	.	.	?	.	-104*
CC(C)(C)c1ccc(O[C@@H]2[C@H](O)CO[C@H]2C=CC#Cc2ccccc2)cc1	.	-16%[14.2 µM]	.	.	.
COc1ccc(-n2ccnc2SCC(=O)Nc2ccccc2)cc1	-4%	16%	?	-2%	-29
COc1ccccc1NS(=O)(=O)c1cc(C)ccc1C	-6%	10µM*	52%	0%	21
CCOC(=O)c1sc2nc(C)nc(NCc3cccnc3)c2c1C	-3%	-1%[46.1 µM]	-10%	?	?
O=C(CSc1nccn1-c1ccc(F)cc1)Nc1ccc(OC(F)(F)F)cc1	.	.	-18%	-30%[46.1 µM]	-68*
COc1cc2c(cc1NC(=O)COC(=O)C1CC(=O)N(Cc3ccco3)C1)oc1ccccc12 (stereo not drawn)	4.5µM*	-3%	49%	20%	203
COc1ccc2sc(C)nc2c1NC(C)=O	-4%	-2%[46.1 µM]	-14%	2%	-17
COc1cccc(CNC(=O)[C@H]2[C@H](CO)[C@H]3Cn4c(cccc4=O)[C@@H]2N3C(=O)C2CC2)c1	.	.	.	.	-20
COc1ccc(-c2cc3nc(C)cc(-c4ccc(OC)cc4)n3n2)cc1	10µM*	.	-3%	.	20
CCOc1ccc(CN2CCc3nc(N4CCN(c5ccccc5OC)CC4)ncc3C2)cc1OC	.	.	20µM*	?	?
CCN1C(=O)c2ccccc2S(=O)(=O)c2ccc(C(=O)NCc3ccccc3OC)cc21	.	-1%[46.1 µM]	-19%	-22%[46.1 µM]	-9
CC(C)(C(=O)NCc1ccco1)n1cc(NC(=O)c2cncc(Br)c2)cn1	.	.	.	.	5

Source: PubChem
